The campaign covered roughly 300,000 compounds. About 5,400 (1.8%) were called active. Another 28% or so got no clear call; they are omitted. The sample holds actives, similar compounds and a random draw of the others, so the mix is not that of the screen. Calls follow the shape of the full dose curve; tested in HEK293 cells.
Experiment: qHTS for inhibitors of binding or entry into cells for Marburg Virus
Conditions: Marburg virus pseudotyped entry inhibition, cell reporter; series mostly up to 37.8 µM; activity change, negative = inhibition: at the top concentration
% is scaled to controls: 0 for no effect and ±100 for the full control effect; potency is read from the fitted curve at half-maximal effect.

| SMILES | activity change, negative = inhibition | Potency |
| --- | --- | --- |
| CC(C)(c1ccccc1)c1ccc(OCCN)cc1 | -30.5% (inactive) | – |
| CCOC(=O)CSC1=c2ccccc2=NC1c1cccs1 (centres undefined) | 4.05% (inactive) | – |
| Cc1cc(C(=O)N/N=C/c2ccccn2)c2ccccc2n1 | 12.2% [at 46.1 µM] (inactive) | – |
| O=C(NNC(=O)c1ccc(Cl)nc1)c1ccc(Br)cc1 | -3.9% [at 46.1 µM] (inactive) | – |
| Cc1c(NC(=O)C(C)OC(=O)c2ccccc2O)c(=O)n(-c2ccccc2)n1C (centres undefined) | -14.6% (inactive) | – |
| CC(=O)OC[C@H]1O[C@H](C/C=N/OC[C@@H](O)COCc2ccco2)C=C[C@@H]1OC(C)=O | 0.658% [at 14.2 µM] (inactive) | – |
| CCCCCC(=O)Nc1ccc(C(=O)N/N=C/c2ccc([N+](=O)[O-])cc2)cc1 | -0.0189% (inactive) | – |
| c1ccc2cc3c(NCCN4CCOCC4)ccnc3cc2c1 | – | 3.66 µM (active) |
| O=C1CCc2cc(S(=O)(=O)Nc3ccc(C(F)(F)F)cc3)cc3c2N1CC3 | -13.7% (inactive) | – |
| CCN(CCCNC(=O)CSc1cc(=O)n(C)c2cc(Cl)ccc12)Cc1ccccc1 | – | 11.2 µM (active) |
| CCN(CC)c1ccc(NC(=O)c2ccc(Cl)nc2)cc1 | – | 7.08 µM (active) |
| COc1ccc(CC(=O)Nc2ccc3c(c2)CCC3)cc1S(=O)(=O)N1CCOCC1 | -5.43% (inactive) | – |
| CCOC(=O)N/N=C1\C[C@@H](O)[C@@H](O)[C@@H]2[C@@H]3C(=O)N(C4CCCCC4)C(=O)[C@@H]3CC[C@@H]12 | 19.7% [at 14.2 µM] (inactive) | – |
| CC(=O)c1c(C)[nH]c(C(=O)COC(=O)c2cccs2)c1C | -11.6% (inactive) | – |
| Cc1cc(Nc2ccccc2)nc(N)n1 | 3% (inactive) | – |
| CC1CCN(C(=O)CCc2nnc3ccc(NCc4ccco4)nn23)CC1 | – | 3.16 µM (active) |
| CN1CCN(c2ccc(NC(=O)c3cc(Cl)c4c(c3)OCCO4)cc2)CC1 | -14.5% [at 46.1 µM] (inactive) | – |
| Cc1ccc(-c2nn(-c3ccc(F)cc3)cc2C(=O)NCC(c2cccs2)N2CCOCC2)cc1 (centres undefined) | -10.9% [at 46.1 µM] (inactive) | – |
| Fc1ccc([C@H]2C3=C(Nc4ncnn42)c2ccccc2O[C@H]3c2ccncc2)cc1 | -11% (inactive) | – |
| Cc1cc(C)nc(N/N=C/c2ccncc2)n1 | -5.04% (inactive) | – |
| CN(CC(=O)NCc1cccnc1)S(=O)(=O)c1cc(Cl)ccc1Cl | -29.2% (inactive) | – |
| Cc1c(C)n2c(SCC(=O)NC3CCCC3)nnc2[nH]c1=O | 22.3% [at 46.1 µM] (inactive) | – |

| SMILES | activity change, negative = inhibition | Potency |
| --- | --- | --- |
| Fc1ccc(N2CCN(Cc3ccc4c(c3)OCO4)CC2)cc1 | 22.5% (inactive) | – |
| CCCCOc1ccc(CSC(=N)N)cc1[N+](=O)[O-] | – | 14.1 µM (active) |
| Cc1c(Cl)cccc1NC(=S)NCC(O)c1ccccc1 (centres undefined) | -1.89% (inactive) | – |
| N/C(=N\OC(=O)Nc1ccc(Cl)c(Cl)c1)c1ncc(C(F)(F)F)cc1Cl | -4% (inactive) | – |
| COc1ccc(NS(=O)(=O)c2ccc(N3CCOCC3)c(NC(=O)c3ccccc3Br)c2)cc1 | – | 2.51 µM (active) |
| CC1(C)C(C=C(Cl)Cl)C1C(=O)N(Cc1ccc(Cl)cc1)C1CCS(=O)(=O)C1 (centres undefined) | – | 12.6 µM (active) |
| Cc1cccc(NC(=O)c2cccnc2Cl)n1 | 4.02% [at 46.1 µM] (inactive) | – |
| O=C(Nc1nc(-c2ccc3c(c2)OCO3)cs1)c1ccncc1 | – | 7.94 µM (active) |
| OCCNc1nc2ccccc2n1-c1ncnc2sc3c(c12)CCC3 | – | 11.2 µM (active) |
| CCS(=O)(=O)Nc1ccc(C2=NN(S(=O)(=O)c3ccc(F)cc3)C(c3ccco3)C2)cc1 (centres undefined) | – | 18.3 µM (active) |
| CCc1cc(C(=O)c2ccc(OC)cc2)c(NC(=O)CN2CCN(C)CC2)s1 | – | 3.55 µM (active) |
| COc1ccc2c(c1O)-c1cccc3c1[C@@H](C2)N(C)CC3 | – | 1 µM (active) |
| Cc1cc(N/C=C\C(=O)c2cccc3ccccc23)no1 | 2.44% (inactive) | – |
| COc1ccc(CCNC(=O)CCCn2c(=O)c3ccccc3n(Cc3ccc(F)cc3Cl)c2=O)cc1OC | 1.97% [at 46.1 µM] (inactive) | – |
| O=C(COC(=O)c1cccs1)Nc1ccccc1Cl | 17.9% [at 46.1 µM] (inactive) | – |
| O=C(Nc1ccc(-n2cccn2)cc1)C1CCN(Cc2ccsc2)CC1 | -21% (inactive) | – |
| Cc1ccc(-c2cn3cc([N+](=O)[O-])ccc3n2)cc1 | – | 3.66 µM (active) |
| Cc1cc(C)nc(-n2nc(C)cc2NC(=O)c2ccc(Br)o2)n1 | 4.69% (inactive) | – |
| CS(=O)(=O)c1ccc(Cl)c(NC(=O)COC(=O)c2cccc(S(=O)(=O)N3CCCC3)c2)c1 | 13.1% [at 46.1 µM] (inactive) | – |
| Cn1c(Cc2cccc3ccccc23)nnc1SCC(=O)N1CCN(c2cccc(Cl)c2)CC1 | – | 12.6 µM (active) |
| COc1ccc(OC)c(NC(=O)COC(=O)Cc2ccsc2)c1 | 2.26% (inactive) | – |
| Cc1ccc2c(c1)N(CC(=O)NCC1CCCO1)C(=O)CO2 (centres undefined) | 1.4% [at 46.1 µM] (inactive) | – |

| SMILES | activity change, negative = inhibition | Potency |
| --- | --- | --- |
| Cn1ncc2c(Nc3cccc4ccccc34)ncnc21 | 5.72% [at 46.1 µM] (inactive) | – |
| COc1ccc(-c2nc3cc([N+](=O)[O-])ccc3o2)cc1OC | -1.31% [at 46.1 µM] (inactive) | – |
| CC(=O)N1CCc2ccc(N)cc21 | -11.8% [at 46.1 µM] (inactive) | – |
| CCOc1ccc(CCNC(=O)COC(=O)c2ccc(F)c(S(=O)(=O)N3CCOCC3)c2)cc1OCC | 0.565% (inactive) | – |
| CC(=O)c1cccc(-c2ccc(CN3C(CC(C)C)C(=O)N(Cc4cn(CC5CCCCC5)nn4)CCS3(=O)=O)cc2)c1 (centres undefined) | 0.481% (inactive) | – |
| COCc1ccc(C(=O)NC2CC(C)(C)Cc3c2cnn3-c2ccc(C)cc2)o1 (centres undefined) | -15.2% (inactive) | – |
| COc1ccc(-n2c(C)nc3c(cnn3-c3ccc(F)cc3)c2=O)cc1 | 13% [at 46.1 µM] (inactive) | – |
| O=C(N/N=C/c1ccoc1)c1ccc(Cl)cc1Cl | – | inactive |
| O=C(N/N=C/C=C/c1ccco1)c1cccs1 | 12.6% [at 46.1 µM] (inactive) | – |
| COc1ccc(/C=C/c2noc(-c3ccccc3O)n2)cc1OC | -4.78% [at 46.1 µM] (inactive) | – |
| OCc1ccc(-c2ccccc2)c(-c2ccccc2)c1 | -2.14% [at 46.1 µM] (inactive) | – |
| COc1ccc([C@H]2C(C#N)=C(N)Oc3n[nH]c(C)c32)cc1CSc1ccccn1 | -7.9% (inactive) | – |
| CC(=O)NCCC(=O)Nc1nc(-c2ccc3c(c2)OCCO3)cs1 | -1.66% [at 46.1 µM] (inactive) | – |
| Cc1ccc2nc3n(c(=O)c2c1)CCC3 | -3.59% (inactive) | – |
| CCOc1ccc(CN2CCNC(=O)C2CC(=O)NCCCC2CCCC2)cc1 (centres undefined) | 10.3% (inactive) | – |
| CCS(=O)(=O)Nc1ccc(C2=NN(C(C)=O)C(c3cccs3)C2)cc1 (centres undefined) | -4.67% [at 46.1 µM] (inactive) | – |
| COc1ccc(C(=O)Nc2ccnn2C2CCN(Cc3ccncc3)CC2)cc1 | 2.71% (inactive) | – |
| CCc1ccccc1NC(=O)NCCN1CCCCC1 | -22.9% [at 46.1 µM] (inactive) | – |
| COc1cc2[nH]c(=S)n(Cc3ccc(C)o3)c(=O)c2cc1OC | -7.92% (inactive) | – |
| COc1ccc(S(=O)(=O)N2CCN(CC(=O)N3CCOCC3)CC2)cc1OC | -5.82% (inactive) | – |

From PubChem BioAssay AID540276 (National Center for Advancing Translational Sciences (NCATS), 2011)
